Screening data from PubChem.
The list is not random: actives were taken first. Their share in the collection is about 3.4%.
proKLK7 act – proKLK7 zymogen activators, primary screen, biochemical, fluorescence intensity | Kallikrein-7 (Homo sapiens), P49862 | purified proKLK7, EDANS-DABCYL substrate fluorescence; 100% is mature enzyme control, 0% vehicle | activation, % at 7 µM | 0.9% of 370,000 active | AID 652039, 2013;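 active means activation above the mean of all tested compounds plus 3 SD, computed per campaign excluding outliers beyond control limits, cut at about 13% in these data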
PLCb3 inh – human PLC-beta3 inhibitors, primary screen, biochemical, fluorescence. 1-phosphatidylinositol 4,5-bisphosphate phosphodiesterase beta-3 (Homo sapiens), Q01970. Purified PLC-beta3, fluorogenic substrate. inhibition, % at 12.2 µM. 0.18% of 370,000 active; in the data active means inhibition above about 11%
ADAM17 inh – ADAM17 inhibitors, primary screen, biochemical, QFRET; recombinant ADAM17, EDANS/DABCYL FRET peptide cleavage; 0.83% of 370,000 active; AID 720648, 2013; Disintegrin and metalloproteinase domain-containing protein 17 (Homo sapiens), P78536; inhibition, % at 6.95 µM;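 active means inhibition above the mean of compounds lying between control limits plus 3 SD, set per campaign, cut at about 8.5% in these data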
PLCg1 inh – PLC-gamma1 enzyme inhibitors, primary screen, biochemical, fluorescence, purified enzyme. 1-phosphatidylinositol 4,5-bisphosphate phosphodiesterase gamma-1 (Homo sapiens), P19174. fluorogenic substrate. inhibition, % at 12.2 µM. 0.84% of 370,000 active; in the data active means inhibition above about 9.5%
ADAM10 inh – human ADAM10 inhibitors, primary screen, biochemical, QFRET, HTS | recombinant ADAM10, EDANS/DABCYL FRET peptide cleavage, 3 h | Disintegrin and metalloproteinase domain-containing protein 10 (Homo sapiens), O14672 | 0.62% of 370,000 active | AID 720582, 2013 | inhibition, % at 7 µM;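 active means inhibition above a per-campaign cutoff equal to the mean of compounds falling between control-based bounds plus 3 SD, cut at about 20% in these data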
sPLA2-III inh – human group III sPLA2 inhibitors, primary screen, biochemical, QFRET, BODIPY PC-A2 liposome substrate | Group 3 secretory phospholipase A2 (Homo sapiens), Q9NZ20 | QFRET BODIPY PC-A2 liposome hydrolysis, fluorescence | inhibition, % at 12.2 µM | 0.56% of 370,000 active | AID 743126, 2013;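 active means inhibition above mean plus 3 SD of compounds lying within the high and low control bounds, cut at about 19% in these data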
Target sequence (Q9NZ20 whole entry, looked up): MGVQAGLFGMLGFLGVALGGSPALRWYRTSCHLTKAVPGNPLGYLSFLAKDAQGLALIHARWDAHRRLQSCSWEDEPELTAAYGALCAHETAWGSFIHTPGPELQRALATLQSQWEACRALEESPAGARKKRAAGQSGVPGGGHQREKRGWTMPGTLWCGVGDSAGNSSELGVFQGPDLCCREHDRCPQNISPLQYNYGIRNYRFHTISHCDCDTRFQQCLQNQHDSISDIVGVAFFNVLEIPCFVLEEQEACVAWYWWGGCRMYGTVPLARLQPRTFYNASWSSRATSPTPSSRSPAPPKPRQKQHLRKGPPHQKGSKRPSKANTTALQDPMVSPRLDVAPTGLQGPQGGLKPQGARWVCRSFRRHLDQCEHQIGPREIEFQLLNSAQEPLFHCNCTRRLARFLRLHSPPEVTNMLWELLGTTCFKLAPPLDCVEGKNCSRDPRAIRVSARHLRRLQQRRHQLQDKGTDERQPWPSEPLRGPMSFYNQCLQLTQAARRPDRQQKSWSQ
ADAM10 counter – ADAM10 inhibitors, counter-screen for ADAM17 exosite inhibitor project, biochemical, FRET, human ADAM10 | shares compounds with ADAM17 inh | recombinant ADAM10, EDANS/DABCYL FRET peptide cleavage, 3 h | inhibition, % at 6.95 µM | 47% of 2,900 active;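 active means mean inhibition over the triplicate runs exceeds the activity threshold set in the earlier primary screen, cut at about 20% in these data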
ADAM17 confirm – ADAM17 inhibitors, hit retest, confirmation, biochemical, QFRET peptide cleavage. 65% of 2,900 active. recombinant ADAM17, EDANS/DABCYL QFRET peptide cleavage. AID 743257, 2014. inhibition, % at 6.95 µM. shares compounds with ADAM17 inh;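 active means mean inhibition across replicates above the hit cutoff set in the primary screen, cut at about 8.5% in these data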
Hits are given with their value; . = inactive; / = no result given.

SMILES	proKLK7 act	PLCb3 inh	ADAM17 inh	PLCg1 inh	ADAM10 inh	sPLA2-III inh	ADAM10 counter	ADAM17 confirm
CS(=O)(=O)c1ccc(Cl)c(NC(=O)CN2CCN(S(=O)(=O)/C=C/c3ccccc3)CC2)c1	.	.	.	.	.	.	/	/
CCOc1ccc(CCN2C(=S)N([C@@H](Cc3ccc(O)cc3)CN3CCC[C@@H]3CN3C(=S)NC[C@@H]3Cc3ccccc3)C[C@@H]2Cc2ccc(O)cc2)cc1	.	.	12	.	.	.	.	8.8
CCN(CC)c1ccc(NC(=O)c2cc3c(OC)cccc3[nH]2)cc1	.	.	16.9	.	.	.	.	.
NS(=O)(=O)c1ccc(NCc2cc(Cl)ccc2OCc2ccc(F)cc2)cc1	.	.	9.3	.	.	.	.	12
C=C(C)COc1ccc(-c2[nH]ncc2Oc2ccccc2OC)c(O)c1	.	.	.	.	.	.	/	/
O=C(Nc1cccc(S(=O)(=O)Nc2ccccc2Cl)c1)c1ccc(N2CCCC2)c([N+](=O)[O-])c1	.	.	11	.	.	.	41	24
O=C(COc1cccc2ccccc12)Nc1cc(Cl)ccc1C(=O)O	.	.	13	.	.	.	.	.
O=S1(=O)NC(=NCCc2ccccn2)c2ccccc21	.	.	.	.	.	.	/	/
CC(C)C[C@H]1COc2cc(N3CCN(Cc4ccccc4F)CC3)ccc2S(=O)(=O)N1	.	.	.	.	.	.	/	/
CCOc1ccc(C2CC(c3ccc(CC)cc3)n3nc(N)nc3N2)cc1 (stereo unspecified)	.	.	.	.	.	.	/	/
CCN1C[C@@H]2[C@@H]3C(=O)N(Cc4ccccc4)C(=O)[C@@H]3[C@](C)(C1=O)N2C(=O)c1ccc(C(F)(F)F)cc1	.	.	.	.	.	.	/	/
CC(C)NCC(O)c1cc(O)cc(O)c1 (stereo unspecified)	.	.	.	.	.	.	/	/
CC(C)N1CCC(N2CCN(CCCc3ccccc3)CC2CCO)CC1 (stereo unspecified)	.	.	.	.	.	.	/	/
Cc1[nH]c2ccccc2c1/C=N/Nc1ccc([N+](=O)[O-])cc1	.	.	10	.	.	.	.	.
CSc1cccc(NC(=O)c2cccc3cccnc23)c1	.	.	.	.	.	.	/	/
Cc1ccc(NC(=O)COC(=O)c2cccc(OC(F)F)c2)cc1S(=O)(=O)N1CCCCC1	.	.	9.1	.	.	.	45.1	25.2
COc1ccc(C)cc1N(C(=O)c1ccccc1)c1nc2ccccc2s1	.	.	9.9	.	.	.	26	18
CC(C)C[C@H]1CN([C@@H](Cc2ccc(O)cc2)CN2CCC[C@@H]2CN2C(=S)NC[C@@H]2Cc2ccccc2)C(=S)N1CCc1ccccc1	.	.	8.9	.	.	.	34	20
CCn1c(-c2cccnc2)n[nH]c1=S	.	.	.	.	.	.	/	/
COc1cc([N+](=O)[O-])ccc1NC(=O)NNC(=O)c1sccc1C	.	.	.	.	.	.	/	/
O=C(N/N=C/c1cccnc1)C1CCCN(S(=O)(=O)c2ccccc2)C1 (stereo unspecified)	.	.	9.2	.	.	.	.	.
COc1cccc(NC(=O)Cc2csc(NC(=O)Nc3ccccc3OC)n2)c1	.	.	10.4	.	.	.	34.8	17.8
